Screening data: PubChem, several laboratories
UBC13 polyUb: blocks human UBC13 polyubiquitin chain formation. P61088. TR-FRET. inhibition, % at 20 µM. hit rate 0.47% among 330,000; in the data active = inhibition above about 45%, passing the limit was not always enough
Target sequence (P61088 whole entry, looked up): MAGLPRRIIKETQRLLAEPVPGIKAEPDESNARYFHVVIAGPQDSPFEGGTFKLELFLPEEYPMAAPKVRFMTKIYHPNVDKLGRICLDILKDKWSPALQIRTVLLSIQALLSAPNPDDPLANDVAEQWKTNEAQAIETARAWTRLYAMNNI
GRIN3A LBD mod: modulates the human NR3A ligand-binding domain. NR3A LBD differential scanning fluorimetry, Tm shift; 0% = protein alone, 100% = glycine-bound protein. Tm shift relative to glycine control, % at 25 µM. hit rate 2.5% among 340,000;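 active = melting temperature shift of at least 10% of the positive control shift, at one fixed dose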
sPLA2-III inh: Inhibits HGIII-sPLA2 liposome hydrolysis, primary screen | Q9NZ20 | QFRET BODIPY PC-A2 liposome hydrolysis, fluorescence | inhibition, % at 12.2 µM | hit rate 0.56% among 370,000 | AID 743126;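 active = inhibition above mean plus 3 SD of compounds lying within the high and low control bounds, cut at about 19% in these data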;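 note: 0% = median of test compound wells and 100% = no enzyme DMSO wells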
SUMO HTRF inh: SUMOylation inhibition; P63279; HTRF SUMOylation assay, SAE1/SAE2 + UBC9, in vitro; inhibition, % at 35 µM; hit rate 0.36% among 290,000; AID 2006; in the data active = inhibition above about 50%, passing the limit was not always enough
Target sequence (P63279 whole entry, looked up): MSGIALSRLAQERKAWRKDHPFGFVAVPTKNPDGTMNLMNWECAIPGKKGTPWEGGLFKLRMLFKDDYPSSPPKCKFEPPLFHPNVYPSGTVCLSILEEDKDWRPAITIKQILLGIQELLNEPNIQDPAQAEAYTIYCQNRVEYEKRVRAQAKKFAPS
* hit, by the source's call; nt = not tested or not shown. Sampled rows, rich in hits. Any-hit rate of the full collection: about 3.3%.

SMILES	UBC13 polyUb	GRIN3A LBD mod	sPLA2-III inh	SUMO HTRF inh
COC(=O)C1CN(C(=O)OC(C)(C)C)C2=C1C(=O)CC(C)(C(=O)OC(C)(C)C)C2 (configuration not stated)	nt	nt	6.1	nt
COc1ccc(-c2nc(-n3c(C)c(C(C)=O)c(C(C)=O)c3C)sc2C)cc1	5.5	-3.9	-6.9	0.7
COc1cccc(O[C@H]2C=C[C@@H](c3ccccc3)O[C@@H]2CO)c1	nt	nt	-4.2	nt
COc1ccc(NC(=O)NNC(=O)COc2ccc3ccccc3c2)cc1OC	7.4	15.9*	-35.8	5.7
Cc1ccc2[nH]c(C(=O)N/N=C/c3ccccc3O)c(C)c2c1	2.9	19.5*	15.1	17.3
COC1=C[C@H](C(=O)N[C@H]2CCCC[C@@H]2NC(C)=O)[C@H](C)[C@@H](c2ccccc2)CC1=O	nt	nt	5.3	nt
Cc1ccc(C2=NN(C(=O)c3cccs3)C(c3ccccc3O)C2)cc1 (configuration not stated)	-1.3	4.7	-1.4	27.2
O=C(O)c1ccc(/C=N/N2CCN(Cc3cccc4ccccc34)CC2)cc1	-8.1	191.9*	-1.3	8.4
Cc1[nH]c2ccccc2c1C(=O)CSC(=S)N1CCOCC1	-2.2	13.9*	4.4	-15.5
Cc1cccc(C)c1NS(=O)(=O)c1ccc(NC(=O)c2ccc(Cl)c([N+](=O)[O-])c2)cc1	5.5	18.9*	5.6	10.9
CC(NC(=O)c1ccc(Cl)c(Cl)c1)c1ccc(-c2ccccc2)cc1 (configuration not stated)	3.4	16.4*	0.1	5.5
COC(=O)[C@]12C[C@H](CC(=O)N3CCN(C(=O)c4ccco4)CC3)C(=O)N(Cc3ccc(Cl)cc3Cl)C1=C[C@H](C(C)C)O[C@@H]2C1CC1	nt	nt	-11.1	nt
COc1ccc(NC(=O)c2ccc(NC(=O)c3cccs3)cc2)cc1	-6.1	25.6*	0.8	11.9
O=C(Nc1ccc2c(c1)OCO2)c1cccs1	-5.7	11.1*	0.7	-6.2
Cc1[nH]c(=S)c(C#N)c2c1CCCC2	1.6	2.5	-0.9	4.8
Cc1cccc(NC(=O)COc2ccc(/C=C\c3[nH]c(=O)[nH]c(=O)c3[N+](=O)[O-])cc2)c1	-5.7	10.1*	-39.4	13.6
COc1ccc(OC)c(NS(=O)(=O)c2ccc(NC(=O)c3ccc(NS(C)(=O)=O)cc3)cc2)c1	9.4	20.7*	-23.7	-6.0
C[C@@H]1CN([C@@H](C)CO)C(=O)Cc2cc(NC(=O)Nc3cccc4ccccc34)ccc2O[C@@H]1CN(C)Cc1ccc(C(F)(F)F)cc1	-0.5	13.4*	-9.6	nt
O=C(Cn1nc(-c2ccccc2)ccc1=O)NCCc1ccccc1F	nt	nt	-2.8	nt
CC(=O)N1CCc2cc(Br)c(S(=O)(=O)CCC(=O)N3CCN(c4ccccn4)CC3)cc21	nt	nt	3.5	nt
CCCOc1ccc(NC(=O)CC2C(=O)N(Cc3ccccc3)C(=S)N2Cc2cccs2)cc1 (configuration not stated)	2.6	16.5*	-19.8	-7.1
CC1=NNC(=O)C1CC(=O)N/N=C/c1ccc(C)o1 (configuration not stated)	-0.6	18.3*	-7.4	11.7
COc1ccc(N2CC(C(=O)N/N=C/c3ccc([N+](=O)[O-])cc3)CC2=O)cc1 (configuration not stated)	-10.4	0.6	-2.6	8.7
O=C(Cc1ccc2c(c1)OCCO2)c1c(O)cc(O)cc1O	-7.1	2.9	-8.9	12.0
CCCc1c(C(=O)N/N=C/c2ccc(OCc3ccc(F)cc3)cc2)nnn1-c1nonc1N	nt	nt	-2.1	nt
SMILES	UBC13 polyUb	GRIN3A LBD mod	sPLA2-III inh	SUMO HTRF inh
O=c1cc(CCc2ccccc2)[nH]c(=O)[nH]1	nt	nt	5.6	nt
O=Cc1sc(Nc2ccccc2)nc1Cl	-14.0	-1.7	-9.5	13.6
COc1ccc(N2C(=O)C3CCCCC3C2=O)cc1NC(=O)c1ccccc1 (configuration not stated)	4.9	38.5*	2.6	9.4
C[C@H]1CN([C@@H](C)CO)C(=O)c2cc(NC(=O)Nc3cccc4ccccc34)ccc2O[C@@H]1CN(C)Cc1ccc(-c2ccccc2)cc1	0.7	10.8*	-15.4	nt
O=[N+]([O-])c1ccc(N/N=C/c2c[nH]c3ccccc23)c(S(=O)(=O)Nc2ccc(Cl)cc2)c1	-186.7	513.2*	0.8	11.5
CC(C)c1ccc(NC2CCCN(C(=O)CN3C(=O)CSC3=O)C2)cc1 (configuration not stated)	0.0	-4.3	-6.3	-0.7
C=CCN1[C@@H](CC(C)C)COc2cccc(N3CCCC3)c2S1(=O)=O	nt	nt	16.3	nt
COC(=O)c1sc(NC(=O)/C=C/c2ccc(C)cc2)nc1C	3.4	23.3*	0.6	-1.9
COc1cccc(NC(=O)c2cccs2)c1	-1.3	25.5*	-0.9	16.9
CC(C)Oc1ccc(C(=O)Nc2ccc(Cl)c(S(=O)(=O)Nc3ccc(Cl)cc3)c2)cc1	-12.3	19.6*	-15.2	-1.9
CC(C)C(=O)Nc1ccc(C(=O)NN2C(=O)c3ccccc3C2=O)cc1	6.2	13.0*	1.8	-1.0
CC(=O)N[C@@H]1C[C@@H]2O[C@@H](CO)CC[C@@H]2O[C@@H]1CCc1ccc(C#CC2(O)CCCC2)cc1	nt	nt	-2.6	nt
CCN(Cc1ccccc1)S(=O)(=O)c1ccc(C(=O)N(CCCN(C)C)c2nc3c(F)cccc3s2)cc1	24.2	-0.8	-0.3	7.7
O=C(N/N=C/c1ccc(Cl)cc1)Nc1ccccc1	6.3	13.4*	-16.6	4.8
Cc1ccc(COc2ccc(/C=N/NC(=O)c3nnn(-c4nonc4N)c3COc3ccc(F)cc3)cc2)cc1	-16.1	21.1*	-2.1	1.0
C#CCOCCOCCOCCNc1nc(N2CCN(C(=O)CCCCCCCCCCNC(=O)[C@H](CCCCN)n3cc(CCO)nn3)CC2)nc(N2CCN(C(=O)CCCCCCCCCCNC(=O)[C@H](CCCCN)n3cc(C[C@@H](C)CC)nn3)CC2)n1	129.8*	19.9*	nt	nt
C=CCN1[C@@H](Cc2ccccc2)COc2cc(F)ccc2S1(=O)=O	nt	nt	3.4	nt
COc1ccc(OC)c(S(=O)(=O)N2CCC(c3cn4ccccc4n3)CC2)c1	nt	nt	-10.8	nt
COc1cc(/C=N/NC(=O)c2cc(-c3cccc(Br)c3)nc3ccccc23)cc(OC)c1O	-1.4	13.0*	2.2	nt
COc1ccc(S[C@]2(C(=O)N3CCN(c4ncccn4)CC3)CC(=O)N(c3ccc4ccccc4c3)[C@@H]2c2ccc(OC)cc2)cc1	nt	nt	-1.2	nt
Nc1nc(SCC(=O)Nc2ccc([N+](=O)[O-])cc2Br)n[nH]1	7.1	-0.5	1.2	11.8
O=C(Nc1ccc(F)cc1F)c1ccc(S(=O)(=O)N2CCCCC2)cc1	-6.9	-1.6	1.3	19.6
O=C(NCCCc1ccccc1)[C@H](Cc1c[nH]c2ccccc12)NC1(C(=O)NCCc2c[nH]c3ccccc23)CCOCC1	nt	nt	-83.2	nt
CCOC(=O)c1ccc2[nH]c3c(c2c1)CCCC3	2.4	-9.0	-34.6	-12.6
